Experimental data from ChEMBL document CHEMBL4808148, “HDAC6 screening dataset using tau-based substrate in an enzymatic assay yields selective inhibitors and activators” (2021).
The whole screen tested about 5,600 compounds, of which about 150 (2.7%) showed an effect of 50% or more. This is one part of a sample in which strong results are shown more often than they occur.

biological target: T1, Protein deacetylase HDAC6 (Homo sapiens) (UniProt Q9UBN7); conditions: at 10 µM
T1 sequence (whole entry): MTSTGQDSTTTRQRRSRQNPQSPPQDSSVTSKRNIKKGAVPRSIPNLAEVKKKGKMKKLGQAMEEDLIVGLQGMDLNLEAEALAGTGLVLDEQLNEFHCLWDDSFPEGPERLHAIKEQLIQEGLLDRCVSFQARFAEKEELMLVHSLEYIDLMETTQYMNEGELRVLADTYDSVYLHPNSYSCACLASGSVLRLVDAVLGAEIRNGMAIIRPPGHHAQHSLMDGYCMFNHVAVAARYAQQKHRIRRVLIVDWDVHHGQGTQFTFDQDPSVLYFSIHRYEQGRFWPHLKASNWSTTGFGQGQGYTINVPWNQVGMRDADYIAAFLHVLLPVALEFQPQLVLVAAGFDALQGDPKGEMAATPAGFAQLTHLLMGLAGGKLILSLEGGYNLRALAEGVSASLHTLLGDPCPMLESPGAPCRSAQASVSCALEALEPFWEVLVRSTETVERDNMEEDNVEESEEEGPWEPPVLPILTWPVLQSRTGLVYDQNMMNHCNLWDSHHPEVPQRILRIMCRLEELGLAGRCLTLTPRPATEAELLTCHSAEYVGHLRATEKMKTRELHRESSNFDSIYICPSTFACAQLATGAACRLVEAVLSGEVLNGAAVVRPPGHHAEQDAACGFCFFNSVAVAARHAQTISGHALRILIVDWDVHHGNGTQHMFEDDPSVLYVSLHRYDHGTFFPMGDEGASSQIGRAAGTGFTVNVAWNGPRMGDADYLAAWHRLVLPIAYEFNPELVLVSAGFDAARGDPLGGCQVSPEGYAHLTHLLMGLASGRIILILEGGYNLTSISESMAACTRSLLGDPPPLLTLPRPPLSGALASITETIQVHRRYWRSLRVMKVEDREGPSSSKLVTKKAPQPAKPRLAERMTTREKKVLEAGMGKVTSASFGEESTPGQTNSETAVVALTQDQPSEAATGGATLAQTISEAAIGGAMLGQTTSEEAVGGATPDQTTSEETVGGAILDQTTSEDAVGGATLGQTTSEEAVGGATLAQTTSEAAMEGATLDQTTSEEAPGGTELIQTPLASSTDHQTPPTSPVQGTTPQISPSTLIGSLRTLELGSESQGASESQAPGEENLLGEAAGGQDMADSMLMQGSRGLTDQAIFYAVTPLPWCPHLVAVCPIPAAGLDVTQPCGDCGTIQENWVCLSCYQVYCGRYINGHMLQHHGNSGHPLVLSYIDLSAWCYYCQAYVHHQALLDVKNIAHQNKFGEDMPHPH

Compound	inhibition
Cc1cc(-c2nc(-c3ccc(OC(F)(F)F)cc3)no2)nn1Cc1ccnc(N2CCN(C3CC3)CC2)c1	-4.46%
COc1cc2c(NC3CCN(C4CCCCC4)CC3)nc(N3CCCN(C(C)C)CC3)nc2cc1OCCCN1CCCCC1	-8.06%
Cc1ccc2c(c1)c1c(n2CCc2ccc(C)nc2)CCN(C)C1	0.41%
Cc1ccc(C)c(OCCCC(C)(C)C(=O)O)c1	4.07%
O=C(O)[C@H]1O[C@H](Oc2cc3oc(-c4ccccc4)cc(=O)c3c(O)c2O)[C@H](O)[C@@H](O)[C@@H]1O	-2.69%
CC(C)(C)c1ccc(S(=O)(=O)Nc2ccc(Cl)cc2C(=O)c2cc[n+]([O-])cc2)cc1	-2.23%
O=C1c2cccc(O)c2C(=O)c2c(O)cccc21	-4.52%
CSc1ccc(C(=O)N[C@@H]2CCCC[C@@H]2NC(=O)CNC(=O)c2cc(C(F)(F)F)ccc2NC(=O)NC(C)C)cc1	-5.32%
CC#C[C@@H](CC(=O)O)c1ccc(OCc2cccc(-c3ccc(C(F)(F)F)cc3)c2)cc1	5.76%
COc1cc2c(cc1OC)-c1c(C)c3ccc(OC)c(OC)c3c[n+]1CC2	-0.34%
O=C1NC(=O)/C(=C/c2cccc(C(F)(F)F)c2)S1	8.21%
CO[C@H]1/C=C/O[C@@]2(C)Oc3c(C)c(O)c4c(O)c(cc(O)c4c3C2=O)NC(=O)/C(C)=C\C=C\C(C)[C@H](O)[C@@H](C)[C@@H](O)[C@@H](C)[C@H](OC(C)=O)[C@@H]1C (some centres undefined)	1.34%
O=C1Nc2cc(Br)ccc2/C1=C1/Nc2ccccc2/C1=N\O	2.55%
O=C(/C=C/c1ccc(O)cc1)c1ccc(O)cc1O	99.7%
COc1ccccc1N1CCN(CC(O)COc2cc(OC)c(OC)c(OC)c2)CC1 (centres undefined)	-4.5%
O=C(O)c1cnn(-c2nc3cc(OC(F)(F)F)c(Cl)cc3[nH]2)c1	95.9%
CCOC(=O)c1cc2ccc(O)cc2oc1=O	86.3%
NC(=O)c1ccc([N+](=O)[O-])cc1Cl	3.17%
Nc1ncccc1-c1nc2ccc(-c3ccccc3)nc2n1-c1ccc(C2(N)CCC2)cc1	0.11%
COC(=O)[C@H](Cc1cccc(C(=N)N)c1)[C@@H](C)NC(=O)c1ccc(-c2cc[n+]([O-])cc2)cc1	-6.46%
CC(=O)N[C@H]1[C@H]([C@H](O)[C@H](O)CO)O[C@](O)(C(=O)O)C[C@@H]1O	-7.16%
CC(=O)OC1C[C@H]2C(C)(C)C(=O)C=C[C@]2(C)[C@H]2CC[C@@]3(C)[C@H](c4ccoc4)OC(=O)[C@H]4O[C@]43[C@]12C (some centres undefined)	-9.28%
FC(F)(F)c1cccc(-c2noc(-c3cc(-c4ccccc4)c(C(F)(F)F)s3)n2)c1	-4.64%
COc1cccc(N2CCN(C3=Nc4c(F)cccc4[C@H](CC(=O)O)N3c3cc(C(F)(F)F)ccc3OC)CC2)c1	-7.43%
Nc1nc(N)c2nc(-c3ccccc3)c(N)nc2n1	22%

Compound	inhibition
c1ccc2[nH]c(-c3cscn3)nc2c1	84.5%
CC(C)c1ccc2oc3nc(N)c(C(=O)O)cc3c(=O)c2c1	99.5%
COc1ccc2nc(NC(=O)Nc3ccccc3)sc2c1	58.2%
O=C(O)Cc1nn(Cc2nc3cc(C(F)(F)F)ccc3s2)c(=O)c2ccccc12	-1.1%
Cc1ccc(C(=O)Cn2c3c(sc2=N)CCCC3)cc1	85.8%
O=C(O)c1cc(-c2ccccc2)nc2ccccc12	-1.66%
c1ccc(-c2n[nH]c3c2oc2ccccc23)cc1	70.2%
COc1ccccc1C(=O)Nc1cc2c(cc1N1CCCC1)n(C)c(=O)n2C	-4.48%
CCCOCCn1c(=O)c(N2CCN(CCO)CC2)nc2cnc(-c3ccc(OC)nc3)cc21	2%
Cc1cc(SCc2sc(-c3ccc(C(F)(F)F)cc3)nc2C)ccc1OCC(=O)O	3.31%
Cc1cccc(/C=C/c2ccccc2)n1	98.2%
CC(=O)Oc1ccccc1C(=O)Nc1ccccc1	24.1%
Cc1ccc(C(=O)C(C)CN2CCCCC2)cc1 (centres undefined)	4.79%
CCOC(=O)c1c(C)n(C)c2ccc(O)cc12	0.03%
O=C(O)CCc1c(C(=O)O)[nH]c2cc(Cl)cc(Cl)c12	4%
CCOc1ccc(-c2ccc(Cn3c(CC(C)(C)C(=O)O)c(SC(C)(C)C)c4cc(OCc5ccc(C)cn5)ccc43)cc2)cn1	-4.44%
COc1cc(/C=C/c2ccc(O)cc2)cc(OC)c1	-1.8%
O=C(Nc1ccc(F)cc1)N1CCc2ccccc2C1c1ccc(C(F)(F)F)cc1 (centres undefined)	-5.96%
CCCCc1nc2cc(/C=C/C(=O)NO)ccc2n1CCN(CC)CC	97.3%
N#C/C(=C\c1ccc(O)c(O)c1)C(=O)NCCCCc1ccccc1	1.74%
NC(=O)c1ccc2[nH]ccc2c1	-7.83%
COc1ccc(-c2cc(=S)ss2)cc1	67.3%
O=C(O)c1cccc(-c2noc(-c3ccccc3F)n2)c1	99.8%
c1ccc(-c2ccc(CNc3nc(-c4ccccn4)nnc3-c3ccccc3)cc2)cc1	6.43%
COc1cccc(-c2ccc(NC(=O)C3=C(C(=O)O)CCC3)c(F)c2)c1	94%

Compound	inhibition
O=C(c1cc(C2CC2)on1)N(C1CCCCC1)C1CCCCC1	9.33%
CCCC[C@]1(CC)CS(=O)(=O)c2cc(CNC(CC(=O)O)CC(=O)O)c(OC)cc2[C@@H](c2ccccc2)N1	0.63%
O=C(O)Cc1ccc(CCNS(=O)(=O)c2ccc(Cl)cc2)cc1	9.85%
COc1ccc(COc2ccc(Cc3cnc(N)nc3N)cc2OC)cc1	58.8%
O=C1c2ccccc2C(=O)C1c1ccccc1	0.29%
CS(=O)(=O)Nc1ccc2oc3c(OC(F)F)ccc(C(=O)Nc4c(Cl)cncc4Cl)c3c2c1	-3.43%
Cc1[nH]nc(C(F)(F)F)c1Cc1sc2c(c1C(=O)N1C[C@](C)(O)CO1)c(=O)n(C)c(=O)n2C(C)C	7.6%
CC(C)c1ccc(-c2cc(=O)c3ccccc3o2)cc1	77.3%
O=C(Nc1cccc2c(=O)cc(-c3nnn[nH]3)oc12)c1ccc(OCCCCc2ccccc2)cc1	2.83%
COc1ccc2c(c1)C(C(=O)N(Cc1ccc(N(C)C)cc1)c1ccc(C(C)C)cc1)CCC2 (centres undefined)	-3.38%
Cc1[nH]c(/C=C2\C(=O)Nc3ccccc32)c(C)c1CCC(=O)O	8.55%
COc1ccc(C2CC(c3ccccc3)=NN2c2ccc(S(N)(=O)=O)cc2)cc1 (centres undefined)	-2.13%
CC(=O)NC[C@H]1CN(c2ccc(N3CCN(C(=O)CO)CC3)c(F)c2)C(=O)O1	-2.46%
CN1C(=O)N[C@H](Cc2c[nH]c3c(Cl)cccc23)C1=O	2.4%
CC[C@@H]1C[C@H](N(Cc2cc(C(F)(F)F)cc(C(F)(F)F)c2)C(C)=O)c2cc(C(F)(F)F)ccc2N1C(=O)OC(C)C	88.1%
CC(=O)NC[C@H]1CN(c2ccc(-c3ccc(CNCc4cnn[nH]4)cc3)c(F)c2)C(=O)O1	0.09%
COc1cc2c(cc1OC)CN(C(=O)[C@@H](NCc1ccncc1)C(C)(C)C)CC2	-4.01%
N#CCNC(=O)c1ccc(-c2ccnc(Nc3ccc(N4CCOCC4)cc3)n2)cc1	-5.68%
O[C@H]1CC[C@H](Nc2ncc3nc(Nc4c(F)cc(F)cc4F)n([C@H]4CCOC4)c3n2)CC1	-4.44%
Nc1ccc(S(=O)(=O)Nc2ccccn2)cc1	2.21%
C/C(=N\NC(=O)C(NC(=O)c1ccccc1)c1n[nH]c(=O)c2ccccc12)c1cccc(Br)c1 (centres undefined)	0.86%
Cc1ccc(-c2ccc(F)cc2COc2ccc(CCC(=O)O)cc2)cc1	2.57%
O=C1c2c(O)ccc(O)c2C(=O)c2c(NCCNCCO)ccc(NCCNCCO)c21	16%
O=c1c(-c2ccccc2)c1-c1ccccc1	10.5%
